The results in this text go back to PubChem BioAssay AID540355 (National Center for Advancing Translational Sciences (NCATS), 2011).

The list shows a part of the results. Records with an inconclusive call do not appear. Activity calls are given as the source filed them. Calls come from the whole dose curve; as a rule, active = well fitted inhibition curve with a large enough effect; inconclusive = small, poorly fitted or top-dose-only effect; inactive = no such curve, though single readings can be large or run the other way.

Chain of 4'-phosphopantetheinyl transferase Sfp (Bacillus subtilis (strain 168)) (P39135 whole entry, looked up): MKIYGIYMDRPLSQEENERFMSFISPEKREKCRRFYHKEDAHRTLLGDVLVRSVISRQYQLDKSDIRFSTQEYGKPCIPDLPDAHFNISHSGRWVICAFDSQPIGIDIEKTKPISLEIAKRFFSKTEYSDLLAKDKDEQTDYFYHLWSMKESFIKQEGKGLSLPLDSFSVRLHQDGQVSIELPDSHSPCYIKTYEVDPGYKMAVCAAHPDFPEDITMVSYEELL

The assay addresses 4'-phosphopantetheinyl transferase Sfp (Bacillus subtilis (strain 168)) (UniProt P39135). The assay is described as follows: Gel-Based Assay for Inhibitos of Bacillus subtilis Sfp phosphopantetheinyl transferase (PPTase): Chemistry Optimization Followup. The note with it: purified Sfp PPTase, gel-based product detection; series mostly up to 250 µM; activity change, negative = inhibition: at the top concentration. The text has this: The covalent attachment of a phosphopantetheinyl (4'-PP) arm to a variety of synthases and other proteins is a key posttranslational protein modification. The 4'-PP is installed on the proteins post-translationally from coenzyme A (CoA) on a conserved serine residue by action of phosphopantetheinyl transferase (PPTase) enzymes. Phosphopantetheinylation is essential for synthase activity, and removal of the PPTase gene precludes natural product synthesis in microorganisms, or in the case of fatty acid biosynthesis, renders the organism unviable. PPTase enzymes belong to a distinct structural superfamily. Within bacteria, these enzymes are grouped into two classes based upon primary structure, the AcpS-Type and Sfp-Type PPTases.
Sfp-type PPTases, corresponding to an activator of surfactin production in Bacillus subtilis, are responsible for modifying type I polyketide and nonribosomal peptide synthases of prokaryotes. Sfp-type PPTases are responsible for the activation of a variety of pathogen-associated virulence factors. Among these compounds are toxins such as mycolactone from Mycobacterium ulcerans, siderophores such as vibriobactin from Vibrio cholerae or mycobactin from Mycobacterium tuberculosis, as well as the mycolic acids which form the waxy cell wall of Mycobacteria. The biosyntheses of these natural products are considered attractive targets for drug design.
In this assay, compounds were evaluated by monitoring of fluorescence transfer to whole carrier protein substrates via polyacrylamide gel electrophoresis. See Yasgar, et al. (PMID: 20094656) for further details on assay. This assay was used to evaluate follow-up compounds from the primary screen (AID: 1490).
NIH Chemical Genomics Center [NCGC]
NIH Molecular Libraries Probe Centers Network [MLPCN]
Assay Submitter (PI): Michael Burkart, University of California, San Diego
A DMSO solution of confirmed hits (0.5 microL) was added to a 1.33X enzyme solution (15 microL, containing 26.6 nM Sfp, 66 mM HEPES, 13.3 mM MgCl2, 0.0133% NP-40, 0.133% BSA, pH 7.6). After a 10 minute incubation, the enzymatic reaction was initiated by the addition of 4 X substrate solution (4 microL, containing 50 microM Rhodamine CoA and 50 microM apo-Actinorhodin-ACP). The reactions were terminated after a 30 minute incubation at room temperature by the addition of 2X quench solution (20 microL, containing 4 M Urea, 25 mM EDTA, 0.004% phenol red, pH 8.0). Samples were separated under native conditions on a 20% polyacrylamide gel using standard Laemmli conditions. Following the run, gels were imaged with a Chemi-Doc Plus imager (Bio-Rad, Hercules, CA) and band intensity quantified using the ImageJ software package. Pixel density values were normalized to control wells (SCH202676) and fit with the 4-parameter Hill equation using in-house tools.
`COc1cccc(NC(=S)N2CCN(c3ccccc3C(F)(F)F)CC2)n1`: the “activity change, negative = inhibition” value is 61.4% (inactive).
Turning to `Cc1cc(C)nc(NC(=S)N2CCN(c3cccc(C#N)c3)CC2)c1`, the Potency is 10 µM (active).
As to `COc1ccnc(NC(=S)N2CCN(c3ncc(C(F)(F)F)cc3Cl)CC2)c1`, the Potency was 3.02 µM (active).
`COc1cccc(NC(=S)N2CCN(c3ccc(Cl)cc3Cl)CC2)n1`: the “activity change, negative = inhibition” value is 44.2% (inactive).
For the compound `Cc1cc(C)nc(NC(=S)N2CCN(c3ccc(Cl)cc3C(F)(F)F)CC2)c1`, the Potency is 6.75 µM (active).
On to `Cc1cc(C)nc(NC(=S)N2CCN(c3cccc(C(F)(F)F)c3)CC2)c1`, for which the Potency was 1.58 µM (active).
Turning to `FC(F)(F)c1cccc(N2CCN(C(=S)Nc3ccncc3)CC2)c1`, the “activity change, negative = inhibition” value was 5.42% (inactive).
Turning to `Cc1ccc(N2CCN(C(=S)Nc3cc(C)ccn3)CC2)cc1`, the Potency was 3.16 µM (active).
As for `Cc1cc(C)nc(NC(=S)N2CCN(c3ccc4nonc4c3)CC2)c1`, the Potency was 10 µM (active).
